A short description of test [1]: qHTS assay to identify small molecule agonists of the vitamin D receptor (VDR) signaling pathway - cell viability counter screen (AID 743224). Also: series mostly up to about 63 µM; nearly all actives have a fitted effect of over 50% in size. The gist of the method:
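VDR-bla cells, 4 h after plating, exposed to compounds for 16 h at 37C; viability then read in the same wells as CellTiter-Glo luminescence after 30 min at room temperature, following the bla FRET read.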
(In general: qHTS replaces the single test concentration by a dilution series.)

Test [2] can be described thus: qHTS assay to identify small molecule antagonists of the vitamin D receptor (VDR) signaling pathway - cell viability counter screen (AID 743225). Also: nearly all actives have a fitted effect of over 50% in size. The method in brief: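 Same-well multiplex: following 16 h treatment of HEK 293T cells carrying a UAS-driven beta-lactamase reporter with compound and agonist (3 nM final), and a 2 h FRET substrate step, CellTiter-Glo was added and luminescence read after 30 min.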

Test [3] in a line: qHTS assay to identify small molecule agonists of the NFkB signaling pathway (AID 1159509; active = well fitted curve in the direction sought with a large enough effect in the signal ratio in the repeat runs, not every such curve was filed as active; the % refers to the signal ratio; also: series mostly up to about 61 µM). The gist of the method:
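ME-180 NFkB-bla, 2,000 cells/well, overnight plating; cpd pinned in DMSO, 5 h 37 C; B/G FRET substrate 1.5 h RT; ex 405, em 460/530 nm.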

Test [4] in a line: qHTS assay to identify small molecule agonists of the NFkB signaling pathway - cell viability counter screen (AID 1159515; calls by dose curve; also: series mostly up to about 61 µM; nearly all actives have a fitted effect of over 55% in size). The method in brief: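 NFkB-bla ME-180 cells, 2,000/well, plated overnight at 37 C; compound added for 5 hr at 37 C. Viability read in the same wells as the bla reporter, by CellTiter-Glo luminescence after 30 min at room temperature.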
Test [5] is described as follows: qHTS assay to identify small molecule agonists of the endoplasmic reticulum stress response signaling pathway (AID 1159516; active = well fitted activation curve with a large enough effect in the signal ratio in the repeat runs, not every such curve was filed as active; the % refers to the signal ratio). The gist of the method:
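CellSensor ESRE-bla HeLa cells, 1,500 per well, plated overnight, then exposed to compounds for 5 hr at 37 C. Beta-lactamase reporter read with LiveBLAzer B/G FRET substrate after 2 hr at room temperature, 405 nm excitation, 460 and 530 nm emission.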

Test [6] is described as follows: qHTS assay to identify small molecule agonists of the endoplasmic reticulum stress response signaling pathway - cell viability counter screen (AID 1159517; calls by dose curve;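 also: HeLa cells carrying an ER stress response element beta-lactamase reporter; series mostly up to about 61 µM; nearly all actives have a fitted effect of over 50% in size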). The gist of the method:
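ESRE-bla HeLa cells, 1,500 per well, seeded overnight then treated with compounds for 5 hr at 37 C. After the beta-lactamase read, viability in the same wells is measured by CellTiter-Glo luminescence after 30 min at room temperature.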

Test [7] can be described thus: qHTS assay to identify small molecule antagonists of the retinoid-related orphan receptor gamma (ROR-gamma) signaling pathway - cell viability counter screen (AID 1159520). Also: nearly all actives have a fitted effect of over 50% in size. The method in brief:
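Tet-on ROR gamma CHO cells were given compounds for 2 hr, then doxycycline hyclate at 1 uM final, and incubated 16 hr at 37 C. Viability was measured as ATP content by CellTiter-Glo luminescence.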

For test [8], the target named is Nuclear receptor ROR-gamma (Homo sapiens) (UniProt P51449). Briefly: qHTS assay to identify small molecule antagonists of the retinoid-related orphan receptor gamma (ROR-gamma) signaling pathway (AID 1159521). The gist of the method:
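Inducible-expression reporter assay: doxycycline (1 uM final) switched on RORγ in CHO cells bearing a ROR response element-luciferase construct, with test compounds present from 2 h beforehand. Decreased luminescence after 16 h defined antagonist activity.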

Test [9] can be described thus: qHTS assay to identify small molecule agonists of the AP-1 signaling pathway - cell viability counter screen (AID 1159525; calls by dose curve; also: nearly all actives have a fitted effect of over 55% in size). The method in brief: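 AP-1-bla ME-180 cells in Opti-MEM with 0.5% dialyzed FBS, compound exposure 5 h at 37 C in 15-point titration. Viability read in the same wells as ATP content by CellTiter-Glo luminescence, normalised to tetra-n-octylammonium bromide and DMSO controls.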

Test [10] is described as follows: qHTS assay to identify small molecule agonists of the AP-1 signaling pathway (AID 1159526; calls by dose curve; also: potency is read from the fitted curve at half-maximal effect).
Test [11] concerns the target Retinoic acid receptor RXR-alpha (Homo sapiens) (UniProt P19793). Briefly: qHTS assay to identify small molecule agonists of the RXR signaling pathway (AID 1159527; calls by dose curve; also: nearly all actives have a fitted effect of over 35% in size). The method in brief: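 Compounds in DMSO were added to RXR-alpha-UAS-bla HEK 293T cells kept in 2% charcoal-stripped serum, and incubated 16 hr at 37 C with 5% CO2. Reporter signal came from a 2 hr B/G FRET substrate step.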

Test [12] in a line: qHTS assay to identify small molecule antagonists of the retinoid acid receptor (RAR) signaling pathway - cell viability counter screen (AID 1159551). Also: nearly all actives have a fitted effect of over 35% in size. The gist of the method: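 C3RL4 RARE-luciferase cells, 1,000/well, incubated overnight, then dosed with compound plus 1 uM retinol (final). After 6 hr at 37 C, viability read by CellTiter-Glo ATP luminescence following 30 min at room temperature.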

The nature of test [13]: qHTS assay to identify small molecule agonists of the retinoic acid receptor (RAR) signaling pathway (AID 1159553). The method in brief: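 C3RL4 RARE-luciferase cells were seeded at 1,000/well and grown overnight at 37 C, then exposed to compounds for 6 hr at 37 C, 5% CO2. Luciferase reagent was added and luminescence was read after 30 min at room temperature.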
Test [14] in a line: qHTS assay to identify small molecule antagonists of the retinoic acid receptor (RAR) signaling pathway (AID 1159552; also: nearly all actives have a fitted effect of over 50% in size). The gist of the method: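 Antagonism of retinol-induced RARE reporter activity was measured in C3RL4 cells. Exposure to compounds and 1 uM final retinol lasted 6 hr at 37 C, with luminescence as endpoint.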
A short description of test [15]: qHTS assay to identify small molecule agonists of the RXR signaling pathway - cell viability counter screen (AID 1159529). The gist of the method:
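Counter screen: CellTiter-Glo luminescence. Cells: RXR-alpha-UAS-bla HEK 293T. Medium: 2% charcoal-stripped FBS. Treatment: 16 h, 37 C. Reagent incubation: 30 min, RT.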

For 11 compounds, Potency and outcome results are on record in PubChem BioAssay (Tox21).

The structures appear in SMILES notation. Inconclusive results are not listed. Where a structure was tested more than once in an assay, its records may differ in their call. The source made the active and inactive calls. Unless noted, calls follow the shape of the dose curve; as a rule, active = well fitted curve in the direction sought with a large enough effect in the repeat runs; inconclusive = weak or mixed curves; inactive = no such curve, though single readings can be large; an effect the other way counts as inactive or inconclusive.

Chain of Retinoic acid receptor RXR-alpha (Homo sapiens) (P19793 whole entry, looked up): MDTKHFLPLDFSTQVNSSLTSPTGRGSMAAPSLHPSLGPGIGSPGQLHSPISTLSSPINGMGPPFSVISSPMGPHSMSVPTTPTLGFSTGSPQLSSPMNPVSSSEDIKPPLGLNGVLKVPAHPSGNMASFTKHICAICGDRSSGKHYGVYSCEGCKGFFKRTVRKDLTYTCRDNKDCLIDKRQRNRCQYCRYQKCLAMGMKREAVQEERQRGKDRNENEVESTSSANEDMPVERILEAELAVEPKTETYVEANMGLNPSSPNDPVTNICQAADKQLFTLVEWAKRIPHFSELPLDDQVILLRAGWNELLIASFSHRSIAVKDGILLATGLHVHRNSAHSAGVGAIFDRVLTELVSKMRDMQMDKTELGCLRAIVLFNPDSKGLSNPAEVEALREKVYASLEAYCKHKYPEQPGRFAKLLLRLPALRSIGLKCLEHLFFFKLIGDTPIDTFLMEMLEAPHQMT

Consider `Cc1ccc(N=C=O)cc1N=C=O`, for which the Potency entry in test [1], in test [8], in test [10], in test [11] and in test [13] was “inactive” throughout. Further, the call in test [2], in test [3], in [4], in test [5], in [6] and in test [7] was inactive. Further, the outcome in test [9] and in [12] was inactive.

`N#Cc1ccccn1`: the Potency result in test [1], in test [8], in [10], in test [11] and in test [13] was “inactive” in each case. The compound was called inactive in test [2], in [3], in [4], in [5], in [7] and in test [9]. Further, in test [12], the call was inactive.

With `C=CCN=C=S`, the Potency result in test [1], in [8], in test [10], in [11], in test [14] and in [13] was “inactive” in each case. Besides, the outcome in [2], in test [3], in test [4], in test [5], in [7] and in [9] was inactive. For the same compound, the outcome in test [12] was inactive.

Turning to `Sc1ccccc1`, the Potency result in test [1] and in [8] was “inactive” throughout. Moreover, the compound was classed as inactive in [2], in [3], in test [4], in [5], in test [7] and in test [9]. Also, the call in test [12] was inactive. For the same compound, the Potency in test [10] is 49.7 µM (active) and inactive.

Regarding `COC(C)(C)CCCC(C)C/C=C/C(C)=C/C(=O)OC(C)C` (stereo not given), the Potency result in test [1], in test [8], in test [10], in test [11], in [14] and in [13] was “inactive” in each case. In addition, the outcome in test [2], in test [3], in [4], in test [5], in test [7] and in test [9] was inactive. In addition, in test [12], the result was inactive.

As to `C=CC(=O)OCC(CC)CCCC` (stereo not given), the Potency entry in test [1], in test [8], in test [10], in [11] and in test [13] was “inactive” each time. The result in test [2], in [3], in test [4], in test [5], in [7] and in [9] was inactive. The compound was classed as inactive in [15] and in [12].

As for `COc1cc(-c2ccc(N)c(OC)c2)ccc1N`, the Potency entry in [1], in test [8], in test [10], in [11] and in test [13] was “inactive” each time. The outcome in test [2], in test [3], in test [4], in [6], in [7] and in [9] was inactive. For the same compound, the compound was called inactive in test [15] and in [12].

In the case of `COP(=S)(OC)SCN1C(=O)c2ccccc2C1=O`, the Potency entry in test [1], in test [10] and in test [11] was “inactive” in each case. Also, the call in test [2], in test [3], in [4], in test [5], in [7] and in test [9] was inactive. Further, the compound was called inactive in test [15] and in [12].

In the case of `CCCOC(=O)c1ccccc1C(=O)OCCC`, the Potency entry in test [1], in [8], in test [10] and in [11] was “inactive” throughout. Besides, the outcome in test [2], in [3], in test [4], in [5], in test [7] and in [9] was inactive. The compound was classed as inactive in test [15] and in test [12].

As to `C=CC#N`, the Potency result in [1], in [8], in test [10], in test [11], in test [14] and in test [13] was “inactive” throughout. Moreover, the compound was called inactive in test [2], in test [3], in test [4], in test [5], in [7] and in test [9]. Further, in test [12], the call was inactive.

`CC(C)(C)C(=O)CCl`: the Potency result in test [1], in [8], in test [10] and in test [11] was “inactive” each time. In addition, the outcome in [2], in test [3], in [4], in test [5], in [7] and in test [9] was inactive. Besides, the call in [15] and in test [12] was inactive.
